# Experimental data published in the supplement of paper PMC6555819.
# Columns and labels:
# Test in all cases: PBM binding z-score (relative to random genomic background probes); higher = stronger binding; sequences stand for … in GC…GCGATTGACAGCGTAGAATGAAGG
# [1] = test system: RARb homodimer (NR concentration 270 nM)
# Method in brief: (§1)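 Antibodies against each partner of ligand-free nuclear receptor dimers (one per run) detected binding on custom Agilent 4×180K protein-binding microarrays after 1 h incubation. The double-stranded probes had 34-nt variable regions carrying direct-repeat seeds, single-nucleotide variants, half-site ablations and random human genomic background sequences. Binding z-scores, from regression-normalized fluorescence, use the random background probes as reference.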
# [2] = test system: RARg:RXRa (NR concentration 270 nM, RXRa partner concentration 90 nM)
# Method in brief: as §1
# [3] = test system: RARg homodimer (NR concentration 270 nM)
# Method in brief: as §1
# [4] = test system: RXRa DBDmut IVT, anti-RXR (DBD mutation: RXRa K156A/R161A, NR concentration 90 nM)
# Method in brief: as §1
# [5] = test system: RXRa homodimer (NR concentration 180 nM)
# Method in brief: as §1
# [6] = test system: THRa:RXRa (NR concentration 90 nM, RXRa partner concentration 90 nM)
# Method in brief: as §1
# [7] = test system: THRa homodimer (NR concentration 90 nM)
# Method in brief: as §1
# [8] = test system: VDR:RXRa (NR concentration 270 nM, RXRa partner concentration 90 nM)
# Method in brief: as §1
# [9] = test system: VDR homodimer (NR concentration 270 nM)
# Method in brief: as §1
Sequence,PBM binding z-score [1],PBM binding z-score [2],PBM binding z-score [3],PBM binding z-score [4],PBM binding z-score [5],PBM binding z-score [6],PBM binding z-score [7],PBM binding z-score [8],PBM binding z-score [9]
TCGTATAGGTAAACAGGTGAAAGTCCGTAAGTTA,1.14,0.368,0.358,1.41,0.637,0.794,0.786,0.883,0.302
TAGCCTAGGTCATTGGGTCAGTATAGTACGCATC,4.17,5.16,5.23,1.87,3.63,3.25,1.84,4.26,2.21
TCTTGTAGATCAAAGGTTAATAAAGCCGAAGCCT,1.25,1.51,0.841,1.09,2.55,1.32,-0.223,1.55,0.243
CCTTACGGGTCACTGACAGGTTGTAGCATTTGGA,3.13,5.06,4.23,2.01,4.67,2.65,0.174,3.34,0.754
TGTTAAAGTTCAAAGGTAACGTAAGTATCCACAC,3.61,5.89,5.47,4.41,6.91,3.42,0.278,4.87,2.82
TAGCCTAGGTCAGATCGGGCCATTATACGCTATA,2.15,2.48,3.68,-0.0922,1.36,4.25,0.543,1.6,-0.154
TCTTGTAGAACAGCAGGTTAAGAAAGCTGGCCAA,-0.365,-0.24,-0.558,0.506,0.0431,-0.111,-1.15,0.0158,-0.882
TCTTGTAGATCAATAGAGGTTAAGAATGTGCGCT,1.06,0.814,0.559,0.783,1.38,2.15,-0.391,1.27,0.277
TCTATTAGTTGATTAGGGCAACCAAAACAGCGGA,0.623,0.694,0.677,0.92,0.57,0.825,0.291,0.701,0.358
GATACAGGGTCAGCTAGAGGCCAGAGAATGGAAA,3.39,6.83,5.12,1.73,4.78,3.35,0.483,3.42,0.71
CCTACTGGGCCAAAGTTCATTGATTCCAATGCTC,3.34,3.23,2.56,2.37,2.73,1.44,0.0374,3.24,3.96
GTACCAAGGTTAATAGGTCGTTGATGAGTAGGCG,2.14,3.29,2.07,0.518,2.5,1.68,0.196,2.23,0.941
CCTACTGGGGCAAGGTTACCATAACGCACAGCCA,1.26,1.22,1.37,-0.688,1.02,1.14,0.409,0.252,0.0551
CCTGCTGGGTCAATGGTCAGCTAAAGCAGCTCGC,2.5,3.24,3.33,0.787,2.48,1.26,-0.14,0.85,-0.211
TTACCAAGGTGAAAGGTCGTTGATGCACGCCTTG,2.52,4.17,2.31,0.684,5.67,3.23,0.838,3.14,1.67
ATACCAAGGTGATCGTGAGCTCGTTGATACTAAC,0.153,-0.0277,0.19,-0.225,0.139,0.678,0.422,-0.0163,-0.219
CAAACTAGGTCATGAAAGGTCAAAGTCGAATGAC,5.55,7.46,7.78,2.45,7.87,5.19,2.21,6.73,4.05
ACTATTAGTGGAGACGAGGGCAACCGATAGGTTG,0.803,0.333,0.653,0.323,0.276,1.45,-0.218,0.101,0.427

Sequence,PBM binding z-score [1],PBM binding z-score [2],PBM binding z-score [3],PBM binding z-score [4],PBM binding z-score [5],PBM binding z-score [6],PBM binding z-score [7],PBM binding z-score [8],PBM binding z-score [9]
CCAGACACGTGAGAAGGTAACTCAGCCTCGATTA,-0.118,0.0186,0.206,0.268,0.0109,-0.00448,-0.0296,-0.39,0.0283
AATACAGGGTCATCGTAGGCCAGAGTACGCACAG,3.55,5.49,5.05,3.55,6.83,4.6,1.54,5.37,3.35
ATATGTAGGTTAGCTCGGGTCATTCAGACTAGGC,2.89,2.48,2.04,0.986,3.02,4.98,2.7,3.96,2.6
CTCGAAAGGCCGGTTGAGGTGAGTATACGGATAA,0.451,0.273,0.383,-0.239,-0.037,3.54,0.438,-0.304,-0.821
CGTCAAAGTTCAACTAAGATAACGTAAAGCACGC,3.75,5.82,6.58,4.65,5.25,2.98,0.329,4.2,3.75
CTCGAAAGGTCGGATGAGGTGAGTATACGGATAA,2.69,3.2,3.26,0.982,2.94,5.16,1.3,2.74,0.327
ACTAGCAGGCCAAGGTTGGGTCACTCAAACAAAG,2.3,1.64,1.36,-0.829,0.638,2.04,0.571,0.381,0.0121
GCTAGTTGGTCAGTAATAGGTCACACACCGGTCG,3.86,3.12,2.58,0.228,2.43,2.06,0.841,1.73,0.317
ATTGAAAGGTCGAGGTGAGTATAGAGAAAGGGAA,3.09,4.26,4.24,1.13,4.51,3.18,1.04,2.87,1.18
AATACAGGGTCACTAGGCCATAGTAGGTACGAAT,3.38,5.37,4.61,2.58,5.6,3.55,1.24,4.25,2.98
GCTACCAGGCCATTTGGGTCACTCAATGACGGGC,2.15,1.21,1.57,0.386,0.86,2.21,1.39,1.36,0.491
CGAACTAGGTCAGAACAGGACAGTAAAGGATGAT,2,2.48,3.35,0.613,1.27,3.43,0.235,0.971,0.325
CAAACAGGGTCAGCTAGGCCAGAGTAGGGACGGC,3.2,4.72,4.56,1.83,4.56,2.94,0.733,4.09,1.44
CAAACTAGGTCACGAAGGGTCAAAGTCGAATGAC,5.36,7.01,7.66,2.33,7.15,4.95,2,6.99,3.79
TCTCGGAGGACACGAAGGTCAGAGTTTTCCAGAG,3.77,3.25,3.92,0.753,2.03,2.83,1.19,2.41,1.93
AGAACGAGGGCACGCTGAGTTGATAGCTGAGTAG,1.13,2.07,2.06,2.15,1.37,1.92,-0.0647,2.04,1.7
CGAACTAGGTCATCCAGGACGGTGAATACATTGA,2.81,4.14,4.7,1.85,3.01,3.07,1.04,3.72,1.3
ATATGTGGGTTAAGGGTCATTCAGGTTGGTTCGC,3.84,4.83,3.59,2.43,6.27,3.62,2.41,5.79,4.82
